About 79,000 compounds went through this panel and 15% of them were active in at least one assay; those are over-represented in the sample as a whole. Unmarked numbers belong to inactive results. Calls of active or inactive are those of the source. Rule as the data show it: active = growth inhibition above about 70%; inactive = the rest.
Experiment: NCI Yeast Anticancer Drug Screen. Data for the cln2 rad14 strain (AID 165);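 also: 0% = growth equal to vehicle treated cultures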
Details: S. cerevisiae cln2 rad14 strain, active compounds read high
Method: Growth inhibition of yeast strains with defined genetic alterations is measured as a screen for potential anti-cancer activity. Selected strains with alterations in DNA damage repair or cell cycle control were exposed to compounds and growth inhibition was measured relative to vehicle treated controls. The strain used in this assay is cln2 rad14

[1] = at 5.0 µM (retest, dose inferred, filed as 0.5)
[2] = at 50.0 µM (retest, dose inferred, filed as 5.0)

SMILES | growth inhibition [1] | growth inhibition [2] | growth inhibition (at 50.0 µM)
Cc1ccc(C(=O)OCC(C)C)cc1N=NN(C)C | 7% | 31% | 38.8%
O=C1c2c(F)c(F)c(F)c(F)c2SC2=NCCN12 | -23% | 98% (active) | 76.8% (active)
O=c1c(O)cc2c(O)oc3c(=O)c(O)c(O)c4c(O)oc1c2c43 | 12% | 90% (active) | 50.3%
Cc1nn(-c2ccc(S(=O)(=O)[O-])cc2)c([O-])c1N=[N+](C)c1ccc(-c2ccc(N=Nc3ccc4c(S(=O)(=O)[O-])cc(S(=O)(=O)[O-])c(N)c4c3[O-])c([O-])c2)cc1[O-].[Cu+2].[Cu+2].[Na+] | -7% | -28% | 64.5%
C[n+]1c(-c2ccc(/C=N/NC(=O)c3ccc(C(=O)N/N=C/c4ccc(-c5cn6ccccc6[n+]5C)cc4)nc3)cc2)cn2ccccc21 | 34% | 99% (active) | 99% (active)
CC(C)(C)c1ccc(C(C)(C)C)cc1 | 4% | -7% | 50.8%
Cc1ncc(CO)c(C=NCCCCCCN=Cc2c(CO)cnc(C)c2[O-])c1[O-].[Cu+2] | -5% | -1% | 81.2% (active)
C=CC(=C)OC | 1% | 8% | 69.9%
N#CC1C(=O)NC(=O)C(C#N)C1c1c(Cl)cccc1Cl (configuration not stated) | 8% | 28% | 48.1%
CCCCOC(=O)c1n[nH]c(C)c1N=NN(C)C | 95% (active) | 99% (active) | 99.4% (active)
O=[N+]([O-])c1ccc2c(c1)Cc1cc(Cl)ccc1-2 | -5% | 3% | 81.4% (active)
CNC(=S)N(C)C(=S)Nn1c(=O)c(C)nn(C)c1=S | -3% | 66% | 57.9%
CCCCCCCCN(CCCCCCCC)CC(O)c1cc(-c2ccc(Cl)cc2)nc2c(Cl)cccc12 (configuration not stated) | -4% | -13% | 45.4%
CCOC(=O)C(Cc1cc(I)c(Oc2ccc(OC)cc2)c(I)c1)NC(C)=O (configuration not stated) | 23% | 95% (active) | 89.3% (active)
